Laboratory results taken from the supplement of paper PMC8975748.
Counter-ions that a name gives are not always drawn. ± gives the standard deviation of the averaged measurements.

Columns and labels:
[1] = tested on: Saccharomyces cerevisiae BY4741 SeMeCo community; test: mean cell size (pixel area) (pixels); higher = larger cells; conditions: 10 µM; 24 h; SM minimal medium
Summary of the method: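 A fluorescent Saccharomyces cerevisiae BY4741 community carrying four plasmids was used, with each plasmid complementing one auxotrophy and bearing a fluorescent marker. An overnight preculture at OD600 = 1.0 was diluted to OD600 = 0.3, and 70 µl went into 384-well plates acoustically predosed with drug (final 10 µM) in SM medium for 24 h. After paraformaldehyde fixation, cells were imaged by automated confocal microscopy and analysed in Harmony, giving the mean cell pixel area per well. Each value is the average of 3 replicates. Same SeMeCo high-content imaging drug screen: Selleck FDA-approved drugs at 10 µM, 24 h in SM medium, 384-well plates, 3 replicates.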

[2] = tested on: Saccharomyces cerevisiae BY4741 SeMeCo community; test: z-score of prototroph abundance vs DMSO median; higher = larger share of this subpopulation than in DMSO controls; conditions: 10 µM; 24 h; SM minimal medium; subpopulation (auxotrophy): Prototroph
Summary of the method: (§1)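 Scoring was based on each subpopulation's abundance, expressed as a z-score against the vehicle-well median. A Saccharomyces cerevisiae BY4741 community with four plasmids, each restoring one auxotrophy and encoding a distinct fluorescent protein, was pre-grown overnight to OD600 1.0, diluted to 0.3, and added at 70 µl to 384-well plates acoustically predosed with library drugs (10 µM final). It then grew 24 h in minimal SM medium before paraformaldehyde fixation and automated confocal microscopy, with single-auxotroph fluorescent strains setting thresholds and autofluorescence correction.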

[3] = tested on: Saccharomyces cerevisiae BY4741 SeMeCo community; test: z-score of subpopulation abundance vs DMSO median, subpopulation auxotrophic for M; higher = larger share of this subpopulation than in DMSO controls; conditions: 10 µM; 24 h; SM minimal medium; subpopulation (auxotrophy): M
Summary of the method: as §1

[4] = tested on: Saccharomyces cerevisiae BY4741 SeMeCo community; test: z-score of subpopulation abundance vs DMSO median, subpopulation auxotrophic for L; higher = larger share of this subpopulation than in DMSO controls; conditions: 10 µM; 24 h; SM minimal medium; subpopulation (auxotrophy): L
Summary of the method: as §1

[5] = tested on: Saccharomyces cerevisiae BY4741 SeMeCo community; test: z-score of subpopulation abundance vs DMSO median, subpopulation auxotrophic for U; higher = larger share of this subpopulation than in DMSO controls; conditions: 10 µM; 24 h; SM minimal medium; subpopulation (auxotrophy): U
Summary of the method: as §1

[6] = tested on: Saccharomyces cerevisiae BY4741 SeMeCo community; test: z-score of subpopulation abundance vs DMSO median, subpopulation auxotrophic for H; higher = larger share of this subpopulation than in DMSO controls; conditions: 10 µM; 24 h; SM minimal medium; subpopulation (auxotrophy): H
Summary of the method: as §1

[7] = tested on: Saccharomyces cerevisiae BY4741 SeMeCo community; test: z-score of subpopulation abundance vs DMSO median, subpopulation auxotrophic for LU; higher = larger share of this subpopulation than in DMSO controls; conditions: 10 µM; 24 h; SM minimal medium; subpopulation (auxotrophy): LU
Summary of the method: as §1

[8] = tested on: Saccharomyces cerevisiae BY4741 SeMeCo community; test: z-score of subpopulation abundance vs DMSO median, subpopulation auxotrophic for LM; higher = larger share of this subpopulation than in DMSO controls; conditions: 10 µM; 24 h; SM minimal medium; subpopulation (auxotrophy): LM
Summary of the method: as §1

[9] = tested on: Saccharomyces cerevisiae BY4741 SeMeCo community; test: z-score of subpopulation abundance vs DMSO median, subpopulation auxotrophic for HM; higher = larger share of this subpopulation than in DMSO controls; conditions: 10 µM; 24 h; SM minimal medium; subpopulation (auxotrophy): HM
Summary of the method: as §1

[10] = tested on: Saccharomyces cerevisiae BY4741 SeMeCo community; test: z-score of subpopulation abundance vs DMSO median, subpopulation auxotrophic for HU; higher = larger share of this subpopulation than in DMSO controls; conditions: 10 µM; 24 h; SM minimal medium; subpopulation (auxotrophy): HU
Summary of the method: as §1

[11] = tested on: Saccharomyces cerevisiae BY4741 SeMeCo community; test: z-score of subpopulation abundance vs DMSO median, subpopulation auxotrophic for UM; higher = larger share of this subpopulation than in DMSO controls; conditions: 10 µM; 24 h; SM minimal medium; subpopulation (auxotrophy): UM
Summary of the method: as §1

[12] = tested on: Saccharomyces cerevisiae BY4741 SeMeCo community; test: z-score of subpopulation abundance vs DMSO median, subpopulation auxotrophic for HL; higher = larger share of this subpopulation than in DMSO controls; conditions: 10 µM; 24 h; SM minimal medium; subpopulation (auxotrophy): HL
Summary of the method: as §1

[13] = tested on: Saccharomyces cerevisiae BY4741 SeMeCo community; test: z-score of subpopulation abundance vs DMSO median, subpopulation auxotrophic for HLU; higher = larger share of this subpopulation than in DMSO controls; conditions: 10 µM; 24 h; SM minimal medium; subpopulation (auxotrophy): HLU
Summary of the method: as §1

[14] = tested on: Saccharomyces cerevisiae BY4741 SeMeCo community; test: z-score of subpopulation abundance vs DMSO median, subpopulation auxotrophic for HLM; higher = larger share of this subpopulation than in DMSO controls; conditions: 10 µM; 24 h; SM minimal medium; subpopulation (auxotrophy): HLM
Summary of the method: as §1

[15] = tested on: Saccharomyces cerevisiae BY4741 SeMeCo community; test: z-score of subpopulation abundance vs DMSO median, subpopulation auxotrophic for HUM; higher = larger share of this subpopulation than in DMSO controls; conditions: 10 µM; 24 h; SM minimal medium; subpopulation (auxotrophy): HUM
Summary of the method: as §1

[16] = tested on: Saccharomyces cerevisiae BY4741 SeMeCo community; test: z-score of subpopulation abundance vs DMSO median, subpopulation auxotrophic for HLUM; higher = larger share of this subpopulation than in DMSO controls; conditions: 10 µM; 24 h; SM minimal medium; subpopulation (auxotrophy): HLUM
Summary of the method: as §1

[17] = tested on: Saccharomyces cerevisiae BY4741 SeMeCo community; test: z-score of subpopulation abundance vs DMSO median, subpopulation auxotrophic for LUM; higher = larger share of this subpopulation than in DMSO controls; conditions: 10 µM; 24 h; SM minimal medium; subpopulation (auxotrophy): LUM
Summary of the method: as §1

SMILES | mean cell size [1] | z-score of prototroph abundance [2] | z-score of subpopulation abundance [3] | z-score of subpopulation abundance [4] | z-score of subpopulation abundance [5] | z-score of subpopulation abundance [6] | z-score of subpopulation abundance [7] | z-score of subpopulation abundance [8] | z-score of subpopulation abundance [9] | z-score of subpopulation abundance [10] | z-score of subpopulation abundance [11] | z-score of subpopulation abundance [12] | z-score of subpopulation abundance [13] | z-score of subpopulation abundance [14] | z-score of subpopulation abundance [15] | z-score of subpopulation abundance [16] | z-score of subpopulation abundance [17]
Cc1cc(O)c(C(=O)N[C@@H](C(=O)N[C@@H]2C(=O)N3C(C(=O)O)=C(CSc4nnnn4C)CS[C@H]23)c2ccc(O)cc2)cn1 [Cefpiramide sodium] | 12.3 ± 0.13 | -0.28 | 0.99 | -0.92 | 0.61 | -0.05 | -0.12 | -0.42 | 0.57 | 0.5 | 0.29 | 0.18 | 0.16 | -0.6 | -0.35 | -0.55 | 
CCCc1cc(C(N)=S)ccn1 [Protionamide] | 12.4 ± 0.19 | 0.19 | 0.32 | 0.04 |  | -0.56 | -0.68 | 0.16 | 0.36 | -0.73 |  | -0.83 | -0.42 | -0.03 | 0.47 | -0.96 | 
CC1(C)S[C@@H]2[C@H](NC(=O)[C@H](NC(=O)N3CCN(S(C)(=O)=O)C3=O)c3ccccc3)C(=O)N2[C@H]1C(=O)O [Mezlocillin Sodium] | 12.5 ± 0.21 |  | -0.07 | 0.24 |  | 0.1 | 0.6 | -0.38 | -0.71 | 0.3 | -0.36 | -0.55 | 0.28 | -0.19 | -0.29 | -0.69 | -0.16
CN1CCN(CCCN2c3ccccc3Sc3ccc(Cl)cc32)CC1 [Prochlorperazine dimaleate salt] | 12.4 ± 0.15 | -0.98 | 0.75 | 0.41 | -0.36 | 1.05 | -0.07 | 0.75 | 1.58 | 0.89 | 0.65 |  | 0.49 | 0.12 | 1.51 | 0.48 | 
Cc1ccc2c(Cl)cc(Cl)c(O)c2n1 [Chlorquinaldol] | 14.5 ± 0.18 | -18.8 | 7.61 | 0.46 | -6.35 | 9.18 | -2.2 | 9.8 | 33.5 | 7.3 | -1.95 | 19.8 | 28.9 | 107 | 15.8 | 114 | 
CCN(CC)CCNC(=O)c1cc(Cl)c(N)cc1OC [Metoclopramide] | 12 ± 0.25 | -1.14 | 0.35 | -0.22 | 1.49 | -0.88 | 0.6 | 0.08 | 0.05 |  | 1.28 | -0.39 | 1.27 | 0.54 | 0.35 | 1.06 | 1.17
